Assay outcomes deposited in PubChem by National Center for Advancing Translational Sciences (NCATS).
This is a sample that favours compounds with a hit; in the whole collection about 7.3% have one here.
KinaseGlo FLuc = blocks Kinase-Glo luciferase, a counter-screen artifact | AID 1379 | Potency, µM (doses to about 38.3 µM), actives largely listed as inhibitors | Q27757 | hit rate 0.28% among 200,000 | Kinase-Glo luciferase, ATP luminescence, 8 min; note: nearly all actives have a fitted effect of over 60% in size
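Inhibition of Kinase-Glo luciferase light generation was assessed at 10 uM ATP in pH 7.2 imidazole buffer, with luminescence measured after eight minutes at ambient temperature.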
Rab9 prom act = activators of Rab9 promoter. Huh7 Rab9 promoter-luciferase reporter, luminescence, 24 h. Potency, µM (top dose mostly 9.22 µM), usual class: activators. hit rate 2.8% among 320,000. AID 485297; note: nearly all actives have a fitted effect of over 60% in size
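Luminescence from Amplite-detected luciferase (10 minutes, ambient) reports Rab9 promoter activation. Before that, stable Rab9-luciferase Huh7 cells (1500/well, reduced-serum OP-MEM I plus 10% FBS) were exposed to compound for 24 hours at 37C.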
ELG1 genotoxic = induces genotoxicity in HEK293T cells with luciferase-tagged ELG1. HEK293T ELG1-luciferase reporter, luminescence, 16 h. Potency, µM (titrated, usually from 46 µM), hits mostly activators. hit rate 1.3% among 330,000. AID 504466; note: nearly all actives have a fitted effect of over 60% in size
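Genotoxicity was scored as increased ELG1-luciferase reporter signal, measured by ONE-Glo luminescence (30 min, room temperature). Compound or vehicle exposure of the HEK293T reporter cells lasted 16 hr at 37°C.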
SMN2 splice up = enhancers of SMN2 splice variant expression. HEK293 SMN2-luciferase splicing reporter, luminescence, 30-36 h. AID 1458. Potency, µM (series often up to 46.1 µM), hits mostly activators. hit rate 2.8% among 210,000; note: nearly all actives have a fitted effect of over 55% in size
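qHTS luciferase splicing reporter: luminescence rises when SMN2 exon 7 is included in transfected HEK293 cells. Compound exposure lasted 30-36 h at 37C, with 4.5 mM final sodium butyrate as control, followed by a ONE-Glo read.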
FLuc modulator = inhibits or activates purified firefly luciferase, miR-21 counter-screen; P08659; purified FLuc, Km substrates, luminescence inhibition; Potency, µM (highest dose often 57.5 µM), usual class: inhibitors; hit rate 6.9% among 360,000; note: nearly all actives have a fitted effect of over 55% in size
Target sequence (P08659 whole entry, looked up): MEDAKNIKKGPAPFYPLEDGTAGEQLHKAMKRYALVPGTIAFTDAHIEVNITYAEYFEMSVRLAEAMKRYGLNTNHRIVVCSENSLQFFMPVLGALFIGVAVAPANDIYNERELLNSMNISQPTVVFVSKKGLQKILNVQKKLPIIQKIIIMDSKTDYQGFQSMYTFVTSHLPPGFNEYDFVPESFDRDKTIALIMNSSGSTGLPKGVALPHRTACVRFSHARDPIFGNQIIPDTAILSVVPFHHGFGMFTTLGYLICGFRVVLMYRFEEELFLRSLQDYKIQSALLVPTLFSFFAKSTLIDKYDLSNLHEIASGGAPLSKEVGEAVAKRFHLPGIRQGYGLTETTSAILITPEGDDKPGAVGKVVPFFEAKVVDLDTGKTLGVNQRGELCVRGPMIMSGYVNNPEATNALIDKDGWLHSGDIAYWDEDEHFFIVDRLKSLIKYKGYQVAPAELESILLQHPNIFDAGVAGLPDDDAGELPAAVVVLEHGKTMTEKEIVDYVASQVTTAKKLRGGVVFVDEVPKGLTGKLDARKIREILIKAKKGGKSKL
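Purified P. pyralis luciferase, 10 nM final, with Km-level 10 uM D-luciferin and 10 uM ATP in 50 mM Tris acetate pH 7.5, 10 mM Mg acetate, 0.01% Tween-20, 0.05% BSA; 6-point qHTS titration about 60 µM downward; luminescence read.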
NPC1 prom act = activates the NPC1 promoter. Huh7 NPC1 promoter luciferase reporter, 24 h. Potency, µM (titrated, usually from 9.22 µM), actives largely listed as activators. hit rate 2.4% among 320,000; note: nearly all actives have a fitted effect of over 60% in size
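NPC1 promoter–luciferase Huh7 cells; 24 h compound; luminescence.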
Numbers stand for hits; n = inactive; u = inconclusive; x = no result given; [ ] = another dose, or the depositor's remark. Calls come from the whole dose curve; as a rule, active = well fitted curve in the direction sought with a large enough effect; inconclusive = small, poorly fitted or top-dose-only effect, or another doubt; inactive = no such curve, though single readings can be large; an effect the other way counts as inactive or inconclusive.

SMILES	KinaseGlo FLuc	Rab9 prom act	ELG1 genotoxic	SMN2 splice up	FLuc modulator	NPC1 prom act
CCC(C)Nc1nc(-c2ccc3c(c2)NC(=O)CO3)cs1 (configuration not stated)	n	u	n	n	16.9µM	n
CCCc1cc(C(=O)NC2CCCC2)no1	n	u	10µM	13µM	u	u
CCN1CCc2nc(NC(=O)c3ccc4c(c3)OCCO4)sc2C1	n	u	u	u	11µM	u
c1cc(CSSCc2ccncc2)ccn1	n[7.66 µM]	x	x	n[9.22 µM]	x	x
Clc1cccc(-n2ncc3c(N4CCC(Cc5ccccc5)CC4)ncnc32)c1	x	x	x	x	n	x
Cc1cc2oc(C(=O)Nc3nonc3C)c(C)c2cc1C	x	4µM	10µM	x	2.4µM	1.1µM
Cc1ccc(C(=O)/C=C2\NCC(C)NC2=O)cc1 (configuration not stated)	n	0.316µM	u	n	1.2µM	0.316µM
Cc1cc(NC(=O)/C=C/c2ccccc2Cl)n(-c2nc3ccccc3[nH]2)n1	n	2µM	n	11.2µM	1.35µM	u
CCOC(=O)C(C(C)=O)c1c(Br)c(O)c(O)c2c(C(=O)c3ccc(C)cc3)coc12 (configuration not stated)	n	n	n	n	19µM	n
COc1cccc(OC)c1C(=O)Nc1nc2cc3c(cc2s1)OCO3	x	n	n	x	n	n
Cc1cccc(-n2cc(CN3CCCN(C=O)CC3)c(-c3cccc(F)c3)n2)c1	n	n	n	x	13µM	n
O=C(c1ccc(-c2cccc(Cl)c2Cl)o1)N1CCOCC1	n	1.3µM	u	11µM	u	u
CC(C)(C)c1csc(NC(=O)c2ccc(Cl)s2)n1	n	u	n	n	6.7µM	u
Cc1ccc(-c2nc(C3CCN(S(=O)(=O)c4ccc(C(C)(C)C)cc4)CC3)no2)cc1	n	n	n	n	n	n
Cc1ccc(NC(=O)CCC(=O)c2cccs2)c(Br)c1	x	3.5µM	u	x	u	u
C=CCNC(=O)c1ccc2nc(-c3ccccc3)c(-c3ccccc3)nc2c1	n	n	n	n	n	n
Cc1ccc(-n2c(-c3cnccn3)n[nH]c2=S)c(Br)c1	n	n	n	x	n	n
Clc1ccc(OCc2nc(-c3ccncc3)no2)c(Br)c1	n	0.708µM	u	3.16µM	2.13µM	1.26µM
Cc1cc(Nc2ccccc2)n(C(=O)c2ccc(Cl)cc2)n1	n	n	n	n	11µM	n
CCN(CC)C(=S)SCC(=O)c1ccc(F)cc1	n	2.5µM	u	18µM	15µM	2.5µM
COc1ccc(C2SCC(=O)N2c2nc3ccccc3s2)cc1 (configuration not stated)	n	n	n	x	u	n
Cc1cc(NS(=O)(=O)c2ccc(NC(=O)/C=C/c3ccccc3)cc2)no1	x	n	n	x	u	n
Cc1ccccc1-c1nnn(Cc2ccc(-c3nn[nH]n3)cc2)n1	n	n	n	n	u	n
Cc1ccc(SSc2cc(C)ccc2N)c(N)c1	x	0.79µM	n	x	4.8µM	1.1µM
CN(C)c1ccc(CN(C(=O)c2cc3ccccc3oc2=O)C2CCS(=O)(=O)C2)cc1 (configuration not stated)	x	u	u	x	12µM	2.82µM
SMILES	KinaseGlo FLuc	Rab9 prom act	ELG1 genotoxic	SMN2 splice up	FLuc modulator	NPC1 prom act
S=c1[nH]nc(-c2cc(-c3ccccn3)nc3ccccc23)o1	x	n	n	x	n	n
CCOC(=O)N1CCc2c(sc(NCc3cccs3)c2C(=O)Nc2cc(Cl)ccc2OC)C1	x	x	x	x	n	x
Cn1c(SCCOc2ccccc2Cl)nnc1-c1cccs1	n	n	n	n	u	n
Cc1oc(-c2ccc(Cl)cc2)nc1CSc1nc2ncccc2[nH]1	x	x	x	x	n	x
COc1ccc(NC(=O)Nc2ccccc2F)c(C)c1	n	u	n	x	n	n
CC1CCOC(c2coc3ccccc3c2=O)O1 (configuration not stated)	u	u	u	10µM	13µM	u
O=C(Nc1cccc(/C=C/c2ccccn2)c1)c1ccc(-n2cncn2)c([N+](=O)[O-])c1	x	n	n	x	23.9µM	n
Cc1cc(C(=O)Nc2ccccc2C(=O)O)oc1C	x	n	n	x	19µM	n
O=C(Nc1ccc(CN2CCOCC2)cc1)c1ccccc1F	n	u	u	11µM	u	3.2µM
O=C(Nc1ccc(Cc2ccncc2)cc1)c1ccc(Br)o1	n	n	n	n	u	n
CCOc1ccc(C(=O)NC2=NCCS2)cc1	n	0.5µM	u	14µM	11µM	1.1µM
CCN(CC(=O)Nc1ccc2c(c1)OCCO2)C(=O)/C=C/c1ccc(OC)cc1OC	x	n	u	x	15µM	n
Cn1c(NCc2ccccc2F)nc2ccccc21	x	x	x	13µM	17µM	x
Cc1ccc(-c2nc3ccccc3c(=O)o2)cc1	x	3.2µM	u	x	4.3µM	u
COc1ccc(Br)cc1/C=C/c1ccc2cccc(O)c2n1	x	n	n	x	u	n
O=C(/C=C/c1ccc(F)cc1)c1cc(Br)ccc1O	x	n	n	x	u	n
Cc1cc(C)nc(Nc2ccc(F)cc2)n1	x	n	n	x	n	n
O=C(Nc1ccccc1OC(F)F)c1cc2c(s1)CCC2	n	n	n	n	21.3µM	n
CCN1CCc2nc3sc(C(=O)c4ccc(F)cc4)c(N)c3cc2C1	x	x	x	x	n	x
COc1ccc(/C=N/n2c(=S)n(C)c3ccccc32)cc1OC	n	n	n	n	u	n
COc1cc(NC(=O)CSc2nc3nc(C)c(Cc4ccccc4)c(C)n3n2)cc(OC)c1OC	x	x	x	x	n	x
O=C(N/N=C/c1ccc2c(c1)OCO2)c1ccn(Cc2ccc(Cl)cc2)n1	x	n	u	x	u	n
Cc1ccc(NC(=O)CN2C(=O)CCc3cc(S(=O)(=O)N4CCCCC4)ccc32)cc1N(C)C	x	x	x	x	n	x
CCOC(=O)c1cnc2c(ccc3ccccc32)c1Cl	x	n	u	x	3.01µM	n
O=C(Nc1ccc(-c2n[nH]c(=S)o2)cc1)c1ccccc1Br	x	n	n	x	15µM	n
SMILES	KinaseGlo FLuc	Rab9 prom act	ELG1 genotoxic	SMN2 splice up	FLuc modulator	NPC1 prom act
CCc1cc(C(=O)Nc2cnn(Cc3ccccc3C)c2)no1	x	x	x	18µM	24µM	x
O=C(O)c1ccc(NC(=O)c2ccc(COc3ccccc3)o2)cc1	x	n	n	x	19µM	n
O=C(Oc1ccc2c(c1)OCO2)c1cc2c(s1)CCC2	n	n	n	n	3.79µM	n
COc1ccc(-c2csc(NC(=O)c3cc(C)oc3C)n2)cc1OC	x	n	n	x	19µM	n
COc1ccc(C)cc1S(=O)(=O)Nc1cccc(-c2ccc(N3CCC(C)CC3)nn2)c1	x	x	x	x	2.39µM	x
CCC(CC)C(=O)N1CCCC(c2nc(-c3cccs3)no2)C1 (configuration not stated)	n	n	n	n	n[2.3 µM]	n
CCOC(=O)C(=CN=C(N)Nc1nc2ccccc2o1)C(=O)OCC	n	u	u	x	n	u
O=C(NC(=S)Nc1ccccc1)c1ccc(Br)o1	n	u	u	22µM	13µM	u
